Sampled rows, rich in hits. Any-hit rate of the full collection: about 14%.
Pf growth 48h – inhibits P. falciparum growth in the first generation, 48 h; P. falciparum luciferase growth in erythrocytes, 48 h; Potency, µM (series often up to 28.7 µM), for inactives: at the top dose activity change, negative = inhibition, usual class: inhibitors; 310,000 tested, 5.9% active; AID 504832; also: potency is read from the fitted curve at half-maximal effect
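Firefly luciferase activity from engineered P. falciparum reports growth; inhibitors lower the luminescent signal. Cultures contained 2% hematocrit erythrocytes at 0.1% final parasitemia.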
Marburg entry inh – blocks Marburg virus binding to or entry into cells; Marburg virus pseudotyped entry inhibition, cell reporter; Potency, µM (highest dose often 37.8 µM), for the others: at the highest dose activity change, negative = inhibition, hits mostly inhibitors; 300,000 tested, 1.8% active; calls by dose curve; tested in HEK293 cells; also: potency is read from the fitted curve at half-maximal effect
LASV entry inh – inhibitors of Lassa virus binding or cell entry; Lassa virus pseudotype entry inhibition, cell reporter; Potency, µM (titrated, usually from 37.9 µM), for the others: at the highest dose activity change, negative = inhibition, usual class: inhibitors; 300,000 tested, 1.2% active; calls by dose curve; tested in HEK293 cells; also: potency is read from the fitted curve at half-maximal effect; nearly all actives have a fitted effect of over 50% in size
HCV inhibitor – blocks hepatitis C virus | Huh7.5.1 HCVcc-Cre infection, luciferase reporter, 44 h | AID 651820 | 340,000 tested, 3.4% active | Potency, µM (top dose mostly 41.8 µM), without a hit: at the highest dose activity change, negative = inhibition, most hits filed as inhibitors; also: potency is read from the fitted curve at half-maximal effect
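Infectious HCV cell culture screen: compound-treated cells (1,000/well, pre-plated 4 h) are infected with HCVcc-Cre at roughly 0.5 moi and grown 44 h. Infection is quantified by luciferase signal after 15 min substrate incubation at room temperature.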
HCMV antiviral – human cytomegalovirus inhibition; AID 1259415; activity change, negative = inhibition, % at 57.5 µM; HFF cells, HCMV-luciferase reporter, 72 h; stronger effect = lower value; 410,000 tested, 4.5% active; in the data active = activity change below about -60%; inconclusive = no clear call, values can overlap the other calls; inactive = above about -39%
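After 16 h attachment at 37C, HFF cells received test compound and HCMV-luciferase (1 PFU/cell); reporter luminescence read 72 h later, data normalized against buffer-only and known inhibitor Salinomycin.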
Pf growth 96h – P. falciparum growth inhibition at 96 hour, primary screen for plastid delayed-death inhibitors; P. falciparum luciferase reporter growth, 96 h; Potency, µM (top dose mostly 28.7 µM), inactives show at the top dose activity change, negative = inhibition, usual class: inhibitors; 320,000 tested, 6.9% active; AID 504834; also: potency is read from the fitted curve at half-maximal effect
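P. falciparum expressing integrated firefly luciferase grown in erythrocytes (2% hematocrit, 0.05% parasitemia final) with compounds for 96 hours at 37 C, 5% CO2. Growth inhibition read as loss of luminescence after adding luciferase detection reagent.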
Starred values were filed as active, the others as inactive; u = inconclusive; x = not tested or not shown; [ ] = dose if it differs, or a comment. Unless noted, calls follow the shape of the dose curve; as a rule, active = well fitted inhibition curve with a large enough effect; inconclusive = small, poorly fitted or top-dose-only effect, or another doubt; inactive = no such curve, though single readings can be large or run the other way. % is scaled to controls: 0 for no effect and ±100 for the full control effect.

SMILES	Pf growth 48h	Marburg entry inh	LASV entry inh	HCV inhibitor	HCMV antiviral	Pf growth 96h
CCCCc1nn2c(=O)cc(COC(=O)c3ccccc3NC(=O)c3ccccc3OC)nc2s1	x	x	15.5%[46.1 µM]	x	-7.6	x
CCOc1ccc(NC(=O)CN(C)C(=O)CCC2CCCCC2)cc1OCC	u	u	-1.9%	-8.3%	-20.5	14.7µM*
Cc1cccc(N(Cc2cc(=O)[nH]c3ccccc23)C(=O)CCl)c1	u	x	x	u	-95.9*	u
Cc1nn(-c2ccccc2)c(Cl)c1C1C(C#N)=C(N)Oc2c1c(C)nn2-c1ccccc1 (stereo not drawn)	10.4µM*	-12.1%[46.1 µM]	6.8%	0.4%	x	10.4µM*
COC(=O)CCn1nnc(-c2ccc(C(C)C)cc2)n1	u	u	u	-0.8%	-62.4*	u
CSc1cccc(NC(=O)CN(C)S(=O)(=O)c2ccc3c(c2)CCCN3C(C)=O)c1	x	x	-20.5%[46.1 µM]	x	-17.7	x
CCc1cc2c(N3CCN(C)CC3)ncnc2s1	-19.1%	-5.6%	-2.6%	-10.0%	-34.8	-14.0%
COc1ccc(/C=C2/SC(=O)N(CCC(=O)Nc3ccccc3)C2=O)cc1OC	18.0%	-0.7%	x	24.6%	-63.5*	-25.9%
CCOc1cc(CNCCSc2nnnn2C)cc(Cl)c1OCc1ccc(Cl)cc1	x	u	-8.0%[46.1 µM]	x	-25.8	x
O=C(CCN1C(=O)/C(=C/C=C/c2ccccc2)SC1=S)Nc1ccccn1	1.7%	-28.9%	u	11.1%	-64.8*	-59.0%
Cc1cccc(N2CCN(Cc3cc(=O)oc4cc(C)ccc34)CC2C)c1 (stereo not drawn)	x	10.2%[46.1 µM]	10.4%[46.1 µM]	x	-65.6*	x
CC(C)C(c1nnnn1C1CCCCC1)N1CCN(c2ncccn2)CC1 (stereo not drawn)	13.3%	19.7%	-16.1%	7.1%	-10.9	x
COc1ccc(CCNC(=O)c2ccc(OCc3c(C)noc3C)cc2)cc1OC	9.28µM*	x	x	u	-5.1	u
CCc1nc(SCC(=O)NC2CCCC2)c2oc3ccccc3c2n1	3.5%	7.4%[46.1 µM]	-12.7%[46.1 µM]	-11.7%	3.8	u
CN1CCN(c2nc(-c3cccc([N+](=O)[O-])c3)nc3ccccc23)CC1	u	u	u	u	-13.2	0.0%
O=C(NCc1ccccc1)c1cnc2sc(N3CCCC3)nn2c1=O	x	x	-2.1%[46.1 µM]	x	-36.2	x
Cc1ccc(C(=O)O[C@H](C(=O)O)[C@@H](OC(=O)c2ccc(C)cc2)C(=O)O)cc1 (tested in a mixture with another compound)	x	-1.4%	7.7%	x	x	x
CC(=O)OCC1(C)CN(c2ccccc2)NC1=O (stereo not drawn)	30.1%	x	x	-1.2%	-62.1*	108.6%
CNC(=O)c1sc(N2N=C3/C(=C/c4ccccc4)CCCC3C2c2ccccc2)nc1C (stereo not drawn)	u	u	u	10µM*	-39.1	3.29µM*
CCCCCCCCCCCCCCCC(O)C(N)CO (stereo not drawn)	u	30.9%	6.8%	0.0%[8.37 µM]	-98.3*	-22.3%
Cc1ccc(C=Nc2ccc(N(C)C)cc2)o1	u	37.8%	u	2.7%	-75.7*	0.928µM*
COc1cc(NC(=S)NCCc2ccccc2)c(OC)cc1NC(=O)C(C)C	-15.6%	x	x	-10.2%	u	u
CCc1ccccc1NC(=O)c1ccc2c(c1)nnn2C1CCCC1	x	x	0.8%[46.1 µM]	x	-21.7	x
COc1ccc(/C=C2\SC(=O)N(CCNC(=O)Cc3coc4cc(C)ccc34)C2=O)cc1OC	u	u	-1.8%	12.6µM*	-99.3*	7.38µM*
COc1ccc(NS(=O)(=O)c2ccc3c(c2)CC(C)N3C(=O)C2CCC2)cc1OC (stereo not drawn)	x	x	u	x	-78.4*	x
COc1cc(/C=C(\C#N)c2ccccn2)cc(OC)c1O	-10.8%	x	x	u	-11.3	-27.6%
CCOc1ccc(NC(=O)CCc2c(C)nc3nc(-c4cc(OC)cc(OC)c4)nn3c2C)cc1	x	-0.2%[46.1 µM]	2.6%[46.1 µM]	x	10.1	x

Source: PubChem
